This passage reports growth results from PubChem BioAssay (NCI).

Some test systems named below: HCT-15 colon; HT29 colon; SNB-75 CNS; U251 CNS; PC-3 prostate; SK-MEL-5 melanoma; UACC-62 melanoma; LOX IMVI melanoma; SK-MEL-28 melanoma; SK-MEL-2 melanoma; EKVX NSCLC; SN12C renal; UO-31 renal; TK-10 renal; ACHN renal; CAKI-1 renal; A498 renal; CCRF-CEM leukemia; MOLT-4 leukemia.
Experiment in all cases: NCI-60 one-dose screen, 48 h (100 = growth as untreated, 0 = no growth, -100 = all killed)
Conditions in all cases: 10 µM unless noted

Compounds without any hit were thinned out: in the full panel of roughly 83,000, 20% have a hit.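 Plates (96-well) were seeded with cells, treated with compound at one concentration, and incubated for 48 hours before percent growth was determined.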 A number with no mark means an inactive call. Calls of active or inactive are those of the source. Rule for the calls: active = growth percent below 10; inactive = the rest.

`COc1c(O)c(O)cc2c3c(oc12)CC(c1ccc2c(c1)OCO2)CC3=O` (stereo not given): the growth with HCT-15 colon was 42.1%; with HT29 colon it was 93.4%; in the experiment with SNB-75 CNS it was 84.5%; in the experiment on U251 CNS it was 76.2%; in the experiment with PC-3 prostate, 76.1%; in the experiment on SK-MEL-5 melanoma it was 31.4%. Also, the growth was 4.1% (active) with UACC-62 melanoma; 25.3% in the experiment with LOX IMVI melanoma; 47% in the experiment with SK-MEL-28 melanoma; 69.6% in the experiment with SK-MEL-2 melanoma; 65.2% with EKVX NSCLC; 82.2% in the experiment with SN12C renal. In addition, the growth in the experiment with UO-31 renal is 44.7%; in the experiment on TK-10 renal, 101%; with ACHN renal it was 29.7%; with CAKI-1 renal, 72%; in the experiment on A498 renal, 97.9%; in the experiment on CCRF-CEM leukemia, 56.7%. For the same compound, the growth in the experiment on MOLT-4 leukemia was 43.5%.

Turning to `CC[C@H](C)[C@H](NC(=O)[C@@H](N)CCC(N)=O)C(=O)N[C@@H](Cc1ccc(O)cc1)C(=O)N[C@@H](CCCCN)C(=O)N[C@@H](CCCCN)C(=O)N[C@@H](Cc1ccc(O)cc1)C(=O)N[C@@H](CCCNC(=N)N)C(=O)N[C@H](C(=O)N[C@@H](Cc1c[nH]c2ccccc12)C(=O)N[C@@H](Cc1ccc(O)cc1)C(=O)N[C@@H](CCCNC(=N)N)C(=O)N[C@@H](CCCCN)C(=O)N[C@@H](C)C(=O)N[C@@H](Cc1c[nH]c2ccccc12)C(=O)N[C@@H](CCCCN)C(=O)N[C@H](C(=O)N[C@@H](CC(C)C)C(=O)NCC(=O)N[C@@H](CCCCN)C(=O)N[C@H](C(N)=O)C(C)C)C(C)C)[C@@H](C)O`, the growth in the experiment with HCT-15 colon was 4.9% (active); in the experiment with HT29 colon, 63.6%; with SNB-75 CNS, 15.5%; with U251 CNS it was 23.7%; in the experiment with PC-3 prostate, -37% (active); in the experiment with SK-MEL-5 melanoma, -38% (active). The growth in the experiment on UACC-62 melanoma was -71.2% (active); with LOX IMVI melanoma, 69.8%; in the experiment on SK-MEL-28 melanoma, 16.3%; with SK-MEL-2 melanoma, 43.3%; in the experiment on EKVX NSCLC, -34.5% (active); in the experiment on SN12C renal, 12.4%. The growth was 76% with UO-31 renal; 8.22% (active) in the experiment on TK-10 renal; 65.6% in the experiment with ACHN renal; 7.94% (active) in the experiment with CAKI-1 renal; 64.6% in the experiment with A498 renal; 5.19% (active) with CCRF-CEM leukemia. The growth in the experiment with MOLT-4 leukemia was 52.9%.

Turning to `CCCCn1c(C(=O)c2c[nH]c3ccccc23)n[nH]c1=S`, the growth in the experiment on HCT-15 colon was 99%; with HT29 colon, 99.8%; in the experiment with SNB-75 CNS, 81.2%; with U251 CNS, 100%; in the experiment on PC-3 prostate, 93.8%; in the experiment with SK-MEL-5 melanoma, 99.9%. For the same compound, the growth with UACC-62 melanoma is 81.7%; in the experiment on SK-MEL-28 melanoma, 117%; with SK-MEL-2 melanoma it was 91.9%; in the experiment with EKVX NSCLC, 90.3%; in the experiment with SN12C renal, 90%; in the experiment with UO-31 renal, 90.1%. The growth in the experiment with TK-10 renal is 132%; in the experiment on ACHN renal, 102%; in the experiment on CAKI-1 renal, 79.3%; in the experiment with A498 renal, 92.1%; in the experiment on CCRF-CEM leukemia, 91.3%; in the experiment on MOLT-4 leukemia, 103%.

On to `O=C(N=Nc1c(O)[nH]c2ccccc12)Nc1ccccc1Cl`, for which the growth with HCT-15 colon is 68.1%; in the experiment with HT29 colon, 101%; in the experiment with SNB-75 CNS, 82%; in the experiment with U251 CNS, 92.2%; in the experiment with PC-3 prostate, 92.5%; with SK-MEL-5 melanoma it was 87.6%. The growth was 78.8% in the experiment on UACC-62 melanoma; 96.5% in the experiment on LOX IMVI melanoma; 105% with SK-MEL-28 melanoma; 102% in the experiment on SK-MEL-2 melanoma; 86.6% in the experiment with EKVX NSCLC; 86.4% in the experiment with SN12C renal. For the same compound, the growth in the experiment with UO-31 renal is 68.1%; in the experiment on TK-10 renal, 107%; with ACHN renal, 99%; in the experiment on CAKI-1 renal, 80.5%; in the experiment on A498 renal, 96.5%; in the experiment with CCRF-CEM leukemia it was 91.9%. In addition, the growth in the experiment with MOLT-4 leukemia was 93.3%.

As for `CCCn1nc(C(=O)N2CCCCC2)c2c1CCC(N1CCC(c3ccncc3)CC1)C2` (stereo not given), the growth in the experiment on HCT-15 colon was 105%; in the experiment on HT29 colon, 100%; in the experiment with SNB-75 CNS it was 96.1%; in the experiment on U251 CNS, 101%; in the experiment with PC-3 prostate, 101%; with SK-MEL-5 melanoma it was 102%. Further, the growth is 112% in the experiment on UACC-62 melanoma; 98.1% in the experiment with LOX IMVI melanoma; 115% in the experiment with SK-MEL-28 melanoma; 105% with SK-MEL-2 melanoma; 100% in the experiment on EKVX NSCLC; 118% with SN12C renal. The growth in the experiment on UO-31 renal was 92.7%; in the experiment on TK-10 renal, 101%; in the experiment with CAKI-1 renal, 95.8%; with A498 renal it was 109%; in the experiment on CCRF-CEM leukemia it was 101%; with MOLT-4 leukemia, 108%.

For `N#Cc1ccccc1OCC(=O)Nc1nc2c(s1)COc1ccccc1-2`, the growth in the experiment with HCT-15 colon is 103%; in the experiment with HT29 colon, 104%; with SNB-75 CNS, 82.7%; in the experiment on U251 CNS, 98.8%; in the experiment with PC-3 prostate it was 102%; in the experiment with SK-MEL-5 melanoma, 103%. Moreover, the growth is 82.4% in the experiment with UACC-62 melanoma; 90.6% with LOX IMVI melanoma; 116% with SK-MEL-28 melanoma; 88.7% in the experiment with SK-MEL-2 melanoma; 86.7% in the experiment with EKVX NSCLC; 96.2% in the experiment with SN12C renal. Moreover, the growth in the experiment with UO-31 renal was 72.4%; with TK-10 renal, 140%; in the experiment on CAKI-1 renal, 99.2%; in the experiment with A498 renal, 130%; in the experiment on CCRF-CEM leukemia, 96%; in the experiment on MOLT-4 leukemia, 77.5%.

As for `C[C@@H]1CC[C@@H]2[C@@H]1[C@H](OC(=O)/C=C/c1ccccc1)[C@]1(c3ccccc3)C[C@@H](NC(=O)CO)[C@@]2(C)O1`, the growth was 91.7% with HCT-15 colon; 109% in the experiment with HT29 colon; 88% with SNB-75 CNS; 88.9% with U251 CNS; 78.9% with PC-3 prostate; 97.9% with SK-MEL-5 melanoma. For the same compound, the growth with UACC-62 melanoma was 71.7%; in the experiment with LOX IMVI melanoma, 96.1%; in the experiment with SK-MEL-28 melanoma it was 103%; in the experiment on SK-MEL-2 melanoma it was 107%; in the experiment with EKVX NSCLC, 90.2%; in the experiment with SN12C renal, 86.8%. Besides, the growth in the experiment with UO-31 renal is 69.7%; with TK-10 renal, 112%; in the experiment on ACHN renal, 79.1%; in the experiment on CAKI-1 renal, 70.1%; with A498 renal, -3.59% (active); with CCRF-CEM leukemia, 99.8%. The growth with MOLT-4 leukemia is 84%.
